{"source": "PubChem BioAssay (NCI)", "note": "About 79,000 compounds went through this panel and 15% of them were active in at least one assay; those are over-represented in the sample as a whole. Values without a mark were called inactive. No stated cut-off is given here; in the data, active means growth inhibition above about 70%; inactive means the rest.", "data": [{"test": "NCI Yeast Anticancer Drug Screen. Data for the mlh1 rad18 strain (AID 175)", "settings": "S. cerevisiae mlh1 rad18 strain growth inhibition; at 50.0 µM; hits give high values", "procedure,_shortened": "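Test agents were incubated with a yeast strain of defined genotype (DNA damage repair defect). Inhibition of growth was derived by comparison with vehicle-exposed cultures.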", "units": {"growth inhibition": "%"}, "values": [{"smiles": "C/C(=N/NC(N)=O)c1ccc(C)o1", "growth inhibition": 0.35}, {"smiles": "COc1ccccc1NC(N)=S", "growth inhibition": -26.9}, {"smiles": "N#CC1CCCC/C1=N/NC(N)=O", "note": "(stereo not given)", "growth inhibition": -6}, {"smiles": "CCOc1ccccc1/C=C(\\C#N)c1cccc(Cl)c1", "growth inhibition": -4.15}, {"smiles": "COc1ccc(CN=CN/C(C#N)=C(\\N)C#N)cc1OC", "growth inhibition": -23.6}, {"smiles": "c1ccc2c(c1)ccc1c3ccccc3ncc21", "growth inhibition": 23.1}, {"smiles": "Cc1ccc(N=Nc2c(C)nn(-c3ccccc3)c2C)c(Br)c1", "growth inhibition": 38.6}, {"smiles": "COc1cc2c(c3c1c(=O)c1ccccc1n3C)C=CC1(CCCCC1)O2", "growth inhibition": -7.4}, {"smiles": "Cc1ccc(C(C#N)c2ccc(N)cc2)cc1", "note": "(stereo not given)", "growth inhibition": 32.5}, {"smiles": "O=C1Nc2ccccc2/C1=N/N=P(c1ccccc1)(c1ccccc1)c1ccccc1", "growth inhibition": -5.15}, {"smiles": "Nc1ncnc2c1nnn2CC(O)CO", "note": "(stereo not given)", "growth inhibition": 5.2}, {"smiles": "COC1(OC)C2(Cl)C(Cl)=C(Cl)C1(Cl)C1CCCCCC12", "note": "(stereo not given)", "growth inhibition": 8.15}, {"smiles": "Cn1nc2ccccc2cc1=O", "growth inhibition": 14.9}, {"smiles": "CC(=O)N(C(C)=O)C1=C(c2ccccc2)C(=O)c2ccccc21", "growth inhibition": 40.1}, {"smiles": "CCNC(=O)OC1C=CS(=O)(=O)C1", "note": "(stereo not given)", "growth inhibition": -10.2}, {"smiles": "O=c1c2[nH]cnc2n(-c2ccccc2)c(=S)n1-c1ccccc1", "growth inhibition": 13.8}, {"smiles": "O=C(NCN1CCOCC1)Nc1ccccc1", "growth inhibition": 2.05}, {"smiles": "N#Cc1ccccc1OCCCCCCCCCCOc1ccccc1C#N", "growth inhibition": 3.8}, {"smiles": "Cc1ccc(Nc2ccc(O)c3c2C(=O)c2ccccc2C3=O)cc1", "growth inhibition": 15.5}, {"smiles": "CC(=O)Nc1ccccc1NC1CC(C)N(c2ccccc2)N1C(C)=O", "note": "(stereo not given)", "growth inhibition": 1.05}, {"smiles": "O=C(O)c1ccc(NC(=S)Nc2ccc(C(=O)O)cc2)cc1", "growth inhibition": -22.9}, {"smiles": "Cc1ccc2[nH]c(=S)n(CCc3ccccc3)c(=O)c2c1", "growth inhibition": 13.7}, {"smiles": "CC(CCc1ccccc1)N(C)C(=O)CNC(=O)CN1C(=O)c2ccccc2C1=O", "note": "(stereo not given)", "growth inhibition": -6.9}, {"smiles": "CC(=O)OC1CCC2(C)C(CCC3C2CCC2(C)C(C(C)C(=O)O)CCC32)C1", "note": "(stereo not given)", "growth inhibition": 3.9}, {"smiles": "Nc1ccc(C(=O)Nc2ccc3c(O)cc(S(=O)(=O)O)cc3c2)cc1", "growth inhibition": 8.6}, {"smiles": "O=C1N(CC2CO2)CCN1CC1CO1", "note": "(stereo not given)", "growth inhibition": -76}, {"smiles": "CCN(CC)C1Oc2cc3c(cc2C(c2cc(OC)c(O)c(OC)c2)C1C)OCO3", "note": "(stereo not given)", "growth inhibition": 3.85}, {"smiles": "COC1(OC)CC2C(=O)N(Cc3ccccc3)C1C=C2S(=O)(=O)c1ccccc1", "note": "(stereo not given)", "growth inhibition": 8.25}, {"smiles": "CSC(=S)Nc1cc(C)cc(C)n1", "growth inhibition": 60.8}, {"smiles": "O=C(NC(=O)c1ccccc1[N+](=O)[O-])Nc1ccc(Oc2ncc(Cl)cn2)c(C(F)(F)F)c1", "growth inhibition": -54.6}, {"smiles": "CC(CO)(CO)[N+](=O)[O-]", "growth inhibition": 19.9}, {"smiles": "CCOC(=O)C1CC1c1ccccc1", "note": "(stereo not given)", "growth inhibition": 8.5}, {"smiles": "COC(=O)CCC(=O)CN1C(=O)c2ccccc2C1=O", "growth inhibition": 1.5}, {"smiles": "CN(Cc1ccccc1)C(=O)c1ccc(C(=O)N(C)Cc2ccccc2)cc1", "growth inhibition": 40.2}, {"smiles": "ClCCOC(c1ccc(Cl)cc1)c1ccc(Cl)cc1", "growth inhibition": 19.8}, {"smiles": "COc1cc2c(cc1O)C(=O)CCCC2", "growth inhibition": 1.2}, {"smiles": "COc1ccc(N(N=Nc2ccccc2)C(C)=O)cc1", "growth inhibition": 11.9}, {"smiles": "CN1C(=O)CNS1(=O)=O", "growth inhibition": 7.3}, {"smiles": "Nc1nnc2nc(CC(=O)Cc3ccccc3)c(CC(=O)Cc3ccccc3)nn12", "growth inhibition": 9.35}, {"smiles": "Cc1cc(C)cc(C(C)C)c1", "growth inhibition": -6.95}]}]}
